The values below come from PubChem BioAssay AID1076 (NMMLSC, 2008).

Structures are written as SMILES. Active and inactive are the calls of the source.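 The calls were made as follows: active = cell event count below 40, meaning activity score above 60 where score is 100 minus count; inactive = the rest.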

This experiment can be described thus: cytotoxicity in LNCaP prostate cells – cell-based, cell event count, single point, cytotoxicity control for prostate differentiation activator project, confirmation (AID 1076).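 Also: counts scatter-gated live cells after medium removal discards detached dead cells.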 The note with it: LNCaP cell loss, flow cytometry event count, 4 d, stronger effect = lower value. (A flow cytometer gives signals particle by particle.)

`Cc1ccc(NC(=O)N2CCCN(Cc3ccc(F)cc3)C2)cc1C`: the cell event count reads like this: (at 100 µM) 13 (inactive); (event count, at 10 µM) 142.

As for `COC(=O)c1cc2oc3ccccc3c2n1CC(=O)Nc1ccccc1OC`, the cell event count reads like this: (at 100 µM) 169 (inactive); (event count, at 10 µM) 184.

As for `COc1ccc(CN2C(=O)C(O)(CC(=O)c3c(C)n[nH]c3C)c3ccccc32)cc1OC` (configuration not stated), the cell event count reads like this: (at 100 µM) 284 (inactive); (event count, at 10 µM) 248.

On to `Cn1c(=O)cc(OCC(=O)NCCCN2CCN(c3ccccc3F)CC2)c2ccccc21`, for which the cell event count reads like this: (at 100 µM) 227 (inactive); (event count, at 10 µM) 401.

With `Oc1c(CN2CCCCC2)cc(COCc2ccccc2)c2cccnc12`, the cell event count is 35 (inactive) (at 100 µM) and 92 (event count, at 10 µM).

Take `COc1ccc(-c2cc(C(F)(F)F)nc(N3CCN(c4ccc(F)cc4)CC3)n2)cc1OC`: the cell event count is, setting by setting: (at 100 µM) 184 (inactive); (event count, at 10 µM) 96.

Take `Cc1ccccc1-c1nc(CN2CCC(C(=O)NCC3CCCO3)CC2)c(C)o1` (configuration not stated): the cell event count was 71 (inactive) (at 100 µM) and 139 (event count, at 10 µM).

Take `COC(=O)c1ccccc1NC(=O)CN1CCC(n2nnc3cc(F)ccc32)CC1`: the cell event count is 174 (inactive) (at 100 µM) and 112 (event count, at 10 µM).

Take `N=c1n(CCN2CCCCC2)c2ccccc2n1CC(O)COc1ccccc1` (configuration not stated): the cell event count is 20 (inactive) (at 100 µM) and 178 (event count, at 10 µM).

As to `COc1ccc(N2CCN(CCCNC(=O)C3CCCN(S(=O)(=O)c4cnc[nH]4)C3)CC2)cc1` (configuration not stated), the cell event count is, setting by setting: (at 100 µM) 31 (inactive); (event count, at 10 µM) 92.5.

Turning to `CCOC(=O)C1CCN(S(=O)(=O)c2ccc(-c3nc4ccccc4s3)s2)CC1`, the cell event count is 70 (inactive) (at 100 µM) and 136 (event count, at 10 µM).
